This is a sample that favours compounds with a hit; in the whole collection about 2.3% have one here.
Mcl-1 Bim block: inhibitors of Bim-Mcl-1 interaction, human | Bead-based flow cytometry, Bim peptide-Mcl-1 binding | Q07820 | inhibition, % at 10 µM | 190,000 compounds, 0.1% hits; in the data active means inhibition above about 40%
Target sequence (Q07820 whole entry, looked up): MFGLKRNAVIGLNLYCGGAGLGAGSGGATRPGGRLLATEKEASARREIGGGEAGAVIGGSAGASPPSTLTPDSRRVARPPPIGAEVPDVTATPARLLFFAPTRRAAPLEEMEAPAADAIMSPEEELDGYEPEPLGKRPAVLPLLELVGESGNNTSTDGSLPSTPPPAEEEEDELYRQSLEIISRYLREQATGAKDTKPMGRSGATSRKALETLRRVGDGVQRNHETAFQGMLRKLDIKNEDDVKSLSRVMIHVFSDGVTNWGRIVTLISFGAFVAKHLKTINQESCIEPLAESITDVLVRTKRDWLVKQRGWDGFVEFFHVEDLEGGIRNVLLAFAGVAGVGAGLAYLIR
MCL1 BIM primary: disrupts human MCL1 binding to BIM-BH3 peptide; GST-MCL1 / FITC-Bim-BH3 fluorescence polarization; inhibition, % at 10.9 µM; 320,000 compounds, 0.68% hits; AID 2057;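 active means inhibition above the mean inhibition of all tested compounds plus 3 SD, set per campaign, cut at about 40% in these data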;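 further: higher means more loss of mP so more displacement of Bim peptide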
Mcl1 Bid PPI: Mcl-1/Bid interaction inhibition; TR-FRET Mcl-1/Bid-Dy647 peptide binding, 1536-well; Q07820; AID 1021; inhibition, % at 21.7 µM; 220,000 compounds, 0.97% hits;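 active means compounds that cut the binding signal by more than half at the single screening dose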;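 further: His-tagged Mcl-1 with europium anti-His antibody binding Bid BH3 peptide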
BCLXL inh: Bcl-xL (human) inhibition; 320,000 compounds, 0.7% hits; AID 2129; GST-Bcl-xL / FITC-Bim BH3 peptide fluorescence polarization; inhibition, % at 10.9 µM; Q07817;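 active means inhibition above the mean of all tested compounds plus 3 SD, cutoff set per campaign, cut at about 30% in these data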;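 further: inhibitors lower millipolarization by displacing the labeled peptide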
Target sequence (Q07817 whole entry, looked up): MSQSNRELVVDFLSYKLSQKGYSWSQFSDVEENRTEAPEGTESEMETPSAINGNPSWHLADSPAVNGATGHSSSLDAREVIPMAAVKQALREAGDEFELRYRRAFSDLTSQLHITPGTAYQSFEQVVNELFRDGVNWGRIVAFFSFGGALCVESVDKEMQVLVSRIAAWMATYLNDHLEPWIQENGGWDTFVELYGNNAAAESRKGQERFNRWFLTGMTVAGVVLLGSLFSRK
GLD-1 RNA inh: GLD-1-TGE RNA interaction inhibition (C. elegans). Q17339. purified GLD-1 + fluorescein TGE RNA, fluorescence polarization. inhibition, % at 5.96 µM. 320,000 compounds, 0.44% hits;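 active means percent inhibition above a per-plate cutoff, the plate mean of test compounds plus 3 SD, cut at about 30% in these data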
Mcl1-Noxa inh: Mcl-1/Noxa interaction inhibition; Q07820; TR-FRET Mcl-1/Noxa peptide binding, 2 h; inhibition, % at 21.7 µM; 220,000 compounds, 1.5% hits;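 active means compounds that cut the protein-peptide binding signal by more than 50% relative to plate controls in a single-dose test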;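 further: His-tagged Mcl-1 with rhodamine Noxa BH3 peptide and terbium anti-His antibody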
Each line names hits and unclear results; the compound was inactive in the other large screens.

COc1cc(/C=N/N2C(=O)c3ccccc3C2=O)ccc1O	none
O=C(NCCc1csc(-c2cccnc2)n1)c1cccs1	Mcl1 Bid PPI 86
O=C(Nc1ccc(-c2nc3cc(Cl)ccc3c(=O)o2)cc1)c1ccco1	Mcl1 Bid PPI 72
CCN(CC)c1ccc(Nc2nc(-c3cccnc3)cs2)cc1	none (no result: Mcl-1 Bim block, Mcl1 Bid PPI, Mcl1-Noxa inh)
C#CCn1cc(/C=N/NC(=O)COc2cccc3cccnc23)c2ccccc21	Mcl1 Bid PPI 86, Mcl1-Noxa inh 70
CS(=O)(=O)c1ccc2c(c1)sc1nc(=O)c(/C=C3/C=CC(=O)C(O)=C3)c(N)n12	Mcl1-Noxa inh 90 (no result: Mcl-1 Bim block)
NC(=O)[C@@H]1CCCN1Cc1nc(-c2cccs2)no1	Mcl1-Noxa inh 54
O=C(c1ccccc1[N+](=O)[O-])N1CCN(c2ccc(N3CCOCC3)nn2)CC1	none (no result: Mcl-1 Bim block, Mcl1 Bid PPI, Mcl1-Noxa inh)
O=C1NN(c2ccccc2)C(=O)/C1=C\c1ccc(-c2cc([N+](=O)[O-])ccc2O)o1	Mcl1-Noxa inh 87 (no result: MCL1 BIM primary, BCLXL inh, GLD-1 RNA inh)
N#CCCn1cc(/C=C/C(=O)O)c(-c2ccc(F)cc2)n1	none
COc1ccc(Cl)cc1C(=O)Nc1ccncc1	none (no result: Mcl-1 Bim block, Mcl1 Bid PPI, Mcl1-Noxa inh)
O=C(COC(=O)c1ccccc1NC(=O)c1ccco1)Nc1ncc(Cl)cc1Cl	none
Cc1sc2nc(COC(=O)c3cccc(S(=O)(=O)N(C)c4ccccc4)c3)[nH]c(=O)c2c1C	BCLXL inh 39
COc1ccc(-c2nn(CCC(=O)O)cc2/C=C2\SC(N)=NC2=O)cc1	Mcl1-Noxa inh 67
O=C(c1cc(F)ccc1F)C1CCCN(C(=O)CCc2cnccn2)C1 (stereo not drawn)	none
CCN1C(=O)/C(=C2\C=Cc3cc(C)ccc3N2CC)OC1=S	none
NNc1nc2c(-c3ccc(F)cc3)nnn2c2ccccc12	Mcl1-Noxa inh 69
CC(C)CC(N)C(=O)OCc1ccc([N+](=O)[O-])cc1 (stereo not drawn)	none (no result: Mcl-1 Bim block)
CCOc1ccc(NC(=O)CN2C(=O)/C(=C3\SC(=S)N(C4CCS(=O)(=O)C4)C3=O)c3ccccc32)cc1 (stereo not drawn)	Mcl1 Bid PPI 81, Mcl1-Noxa inh 68 (no result: Mcl-1 Bim block, MCL1 BIM primary, BCLXL inh, GLD-1 RNA inh)
O=C(CSc1ccccc1)NCC1(N2CCCCC2)CCCCC1	none (no result: Mcl-1 Bim block, Mcl1 Bid PPI, Mcl1-Noxa inh)
COc1ccc([C@H]2C=C3CN(C(=O)OC(C)(C)C)S(=O)(=O)[C@H]3C[C@H]2OC(=O)c2cccs2)cc1	none (no result: Mcl-1 Bim block)
O=C(COC(=O)c1ccc2c(c1)C(=O)N(Cc1ccncc1)C2=O)Nc1ccccc1[N+](=O)[O-]	Mcl1-Noxa inh 83
Cc1cc(O)ccc1C1(c2ccc(O)cc2C)OC(=O)c2ccccc21	none
O=C1/C(=C/c2ccc(O)c(O)c2)Oc2cc(O)ccc21	Mcl1-Noxa inh 75 (no result: Mcl-1 Bim block)
Nc1nc2nonc2nc1N1CCCCC1	BCLXL inh 34
O=C(N/N=C1\CCS(=O)(=O)c2ccc(F)cc21)c1ccc(O)cc1	none (no result: Mcl-1 Bim block)
Cc1nnc(NC(=O)c2sc3nc(-c4cccs4)cc(C(F)(F)F)c3c2N)s1	Mcl1-Noxa inh 98
COc1ccc(C(=O)NCc2ccc3c(c2)cc(C)n3C)cc1OC	BCLXL inh 37
Cc1nn(-c2ccc(Br)cc2)c(=O)c2ccccc12	BCLXL inh 31 (no result: Mcl-1 Bim block, Mcl1 Bid PPI, Mcl1-Noxa inh)
O=C(O)c1ccc(NC2=C/C(=N/S(=O)(=O)c3ccccc3)c3ccccc3C2=O)cc1	Mcl1-Noxa inh 93 (no result: MCL1 BIM primary, BCLXL inh, GLD-1 RNA inh)
COc1ccc(NS(=O)(=O)c2cc(OC)ccc2OC)cc1	BCLXL inh 37 (no result: Mcl-1 Bim block, Mcl1 Bid PPI, Mcl1-Noxa inh)
Cc1cc(NS(=O)(=O)c2ccc(NC(=O)c3ccccc3C)cc2)no1	none (no result: Mcl-1 Bim block, Mcl1 Bid PPI, Mcl1-Noxa inh)
N#Cc1ccsc1NC(=O)c1cccc([N+](=O)[O-])c1	Mcl1-Noxa inh 54
CCNC(=S)Nc1ccc(Cl)c([N+](=O)[O-])c1	none
CCNc1ccc(S(=O)(=O)NCCN(C)C)cc1[N+](=O)[O-]	none
COC(=O)c1[nH]c2ccc(Cl)cc2c1NC(=O)Oc1ccccc1	Mcl1-Noxa inh 50.8
O=C(N/N=C/C(Br)=C\c1ccccc1)c1ccco1	Mcl1 Bid PPI 74 (no result: Mcl-1 Bim block)
COc1ccc(N=C2NC(=O)/C(=C\C=C\c3ccco3)S2)cc1	Mcl1-Noxa inh 82 (no result: MCL1 BIM primary, BCLXL inh, GLD-1 RNA inh)
CCN(CC)C(=O)CSc1ncccc1-c1nc2ccccc2[nH]1	none
Cc1nc2ccccc2n1C(=O)c1ccccc1[N+](=O)[O-]	Mcl1 Bid PPI 52
CCOc1ccc(S(=O)(=O)NCCC(=O)NCCc2ccc(C(C)C)cc2)cc1	none (no result: Mcl-1 Bim block, Mcl1 Bid PPI, Mcl1-Noxa inh)
CCCOc1cccc(CN2CCCCC2c2cccnc2)c1 (stereo not drawn)	Mcl1 Bid PPI 70.1
Cc1ccccc1C(=O)Nc1nc(-c2cccnc2)cs1	Mcl1-Noxa inh 75 (no result: Mcl-1 Bim block)
O=C(COC(=O)c1ccccc1C(=O)N1CCN(c2ccccc2)CC1)Nc1ccc(F)cc1	MCL1 BIM primary 49, BCLXL inh 54, GLD-1 RNA inh 37
O=C1CCc2cc(S(=O)(=O)NCCCC(=O)N3CCN(Cc4ccc5c(c4)OCO5)CC3)ccc2N1	Mcl-1 Bim block 40
c1ccc(-c2noc(CN3CCN(c4ccccc4)CC3)n2)cc1	none
Cc1cccc(/C=N/NC(=O)C2CCCNC2=O)c1 (stereo not drawn)	none
CCCCc1nc2cc(C(=O)N3CCCC(COC)C3)ccc2o1 (stereo not drawn)	none (no result: Mcl-1 Bim block, Mcl1 Bid PPI, Mcl1-Noxa inh)
Cc1ccccc1C(=O)c1cccn1CC(=O)NC1CCCC(C)C1C (stereo not drawn)	none (no result: Mcl-1 Bim block, Mcl1 Bid PPI, Mcl1-Noxa inh)
C/C(N)=C(/C#N)C(=O)CSc1nc2cc(Cl)ccc2s1	Mcl1-Noxa inh 53
Cc1ccc(N2C(=O)[C@@H]3[C@H](C2=O)C2c4ccccc4C=CN2[C@@H]3C(=O)c2ccco2)cc1 (stereo partly drawn)	none (no result: MCL1 BIM primary, BCLXL inh, GLD-1 RNA inh)

From PubChem BioAssay
